Data reported in the supplement of paper PMC6555819.

tested on: VDR:RXRa (NR concentration 270 nM, RXRa partner concentration 90 nM); assay: PBM binding z-score (relative to random genomic background probes); higher = stronger binding; sequences stand for … in GC…GCGATTGACAGCGTAGAATGAAGG
Method: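 Protein-binding microarray (Agilent 4x180K custom design, double-stranded 60-nt probes: 5' GC cap, 34-nt variable region, 24-nt constant primer region; full probe sequence given). Purified or IVT nuclear receptor:RXRα heterodimers (3:1 NR:RXRα, mostly 270:90 nM) or homodimers were incubated for 1 h in PBS with 2% milk and no ligand, then detected with Alexa488 antibodies. Fluorescence from o1-orientation probes (~5 replicates averaged) was converted to z-scores against 500 random hg19 background probes. Variable regions are seed direct-repeat (DR0–DR5) sites, all their single-nucleotide variants and half-site ablations.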

Q: TTACCAAGGAGAAAGGTCGTTGATGCACGCCTTG was tested. Which PBM binding z-score did it give?
A: The PBM binding z-score was 1.49.

Q: GCTAGTTGGTCCGTAAAAGGTCACACACCGGTCG was tested. Which PBM binding z-score did it give?
A: The PBM binding z-score was 3.97.

Q: How did the PBM binding z-score turn out when ATAAGTAGGTTAAGGGTCATTCAGGTTGGTTCGC was run?
A: Its PBM binding z-score is 5.89.

Q: How did the PBM binding z-score turn out when CAAACTAGGTCACGGGAAGGTCAAAGTCCGCATG was run?
A: Its PBM binding z-score is 6.27.

Q: With TCTTGTAGATTAGCAGGTTAAGAAAGCTGGCCAA as the sequence, how does the PBM binding z-score read?
A: The PBM binding z-score was 0.63.

Q: GCTCGGAGGGCAAGGTCAGAGCTTTGTCCGTAGA was tested. Which PBM binding z-score did it give?
A: The PBM binding z-score was 1.72.

Q: With ACAATGAGGTTATTAAGATCAGGGAATTGCGGTC as the sequence, how does the PBM binding z-score read?
A: The PBM binding z-score was 2.56.

Q: With TCTTGTAGCTCAATAGAGGTTAAGAAAGTGCGCT as the sequence, how does the PBM binding z-score read?
A: Its PBM binding z-score is 1.32.

Q: For AGAATGAGGTTTTTAAGATCAGGGAATTGCGGTC, which PBM binding z-score is on record?
A: Its PBM binding z-score is -0.0674.

Q: Which PBM binding z-score does the source give for CGAACTAGGTCACAACAGGACAGTGAAGGATGAT here?
A: The PBM binding z-score was 2.16.

Q: How did the PBM binding z-score turn out when CGAACGAGGGCACGAGTTGATAGCAAATGCCGAT was run?
A: The PBM binding z-score was 1.97.

Q: With AGAATGAGGTTATACGTGGATCAGGGAAGAAAGT as the sequence, how does the PBM binding z-score read?
A: Its PBM binding z-score is 1.56.

Q: Which PBM binding z-score does the source give for TCATATAGGTAAAGGTTAAAGTCGAACGATATGA here?
A: The PBM binding z-score was 1.98.

Q: With TCAGACAGGTGAAGGAAACTCAGGTACGCAGTCG as the sequence, how does the PBM binding z-score read?
A: The PBM binding z-score was 0.447.

Q: TCGAGTAGGTTACCAATGGGGCGTTCAGCTTTCT was tested. Which PBM binding z-score did it give?
A: The PBM binding z-score was -0.111.

Q: With ATCTCGAGGTAAAAGTTCAGTGAATCCCGAGGAT as the sequence, how does the PBM binding z-score read?
A: Its PBM binding z-score is 1.7.

Q: AGAACAAGGGCACGCTGAGTTGATAGCAGAGTAG was tested. Which PBM binding z-score did it give?
A: Its PBM binding z-score is 1.36.

Q: For GCTATTAGTTGAAAGGGAAACCGAATGATTCTCG, which PBM binding z-score is on record?
A: The PBM binding z-score was 0.00748.

Q: ATACCAAGGTGATCGTGAGGTCGTTGATACTAAC was tested. Which PBM binding z-score did it give?
A: The PBM binding z-score was 3.23.

Q: TAGCCTAGGTCATTCGGGGGCCAGTATAGAAAGC was tested. Which PBM binding z-score did it give?
A: The PBM binding z-score was 3.99.

Q: Which PBM binding z-score does the source give for TCATATAGGTAAAGGTGAGAGTCGAACGATATGA here?
A: Its PBM binding z-score is 0.633.

Q: For TCTAGCACGCCAGAGGGTCACTCAAGAGGTACGG, which PBM binding z-score is on record?
A: The PBM binding z-score was 1.37.

Q: Which PBM binding z-score does the source give for CCGAGTTGGTTATGGGGCATTCAGGCAACGGTGA here?
A: The PBM binding z-score was 0.221.

Q: TAGCCTAGGTCTTTGGGCCAGTATAGTACGCATC was tested. Which PBM binding z-score did it give?
A: Its PBM binding z-score is -0.592.

Q: How did the PBM binding z-score turn out when TGAATGATGTTAAAGATCAGGGAACGTGGCGTCG was run?
A: The PBM binding z-score was -0.0975.

Q: For GCGACTGGGTCATCAGCAGGTTACCATAACTTAA, which PBM binding z-score is on record?
A: Its PBM binding z-score is 2.27.

Q: Which PBM binding z-score does the source give for TCTGCTAGGTCTGTTGGTCAGCTAACGAGCTGCC here?
A: The PBM binding z-score was -0.568.

Q: For TCTCGGAGGACACGAAGGTCAGAGTTTTCCAGAG, which PBM binding z-score is on record?
A: Its PBM binding z-score is 2.41.

Q: How did the PBM binding z-score turn out when CATCCAAGGTCAAGGTCAGTGAAAGAGACTCGAA was run?
A: The PBM binding z-score was 5.07.

Q: Which PBM binding z-score does the source give for TCATATAGGTAAATGCTAGGTGATAGTCCGATCT here?
A: The PBM binding z-score was 0.757.

Q: TCTATTAGTTGATTAGGGCAACAGAAACAGCGGA was tested. Which PBM binding z-score did it give?
A: Its PBM binding z-score is 0.574.

Q: For AGAATGAGGTTATTAAGATCGGGGAATTGCGGTC, which PBM binding z-score is on record?
A: The PBM binding z-score was 1.98.

Q: AGTCAAAGTTCATGTAGGTAACGTAAGATATGCT was tested. Which PBM binding z-score did it give?
A: Its PBM binding z-score is 4.84.

Q: For CCGACTGGGGCACAAGGTTACCATAAGCCAGCCC, which PBM binding z-score is on record?
A: The PBM binding z-score was 0.209.

Q: For CCTACTGGCCCAAAGGTCATTGATTCCAATGCTC, which PBM binding z-score is on record?
A: Its PBM binding z-score is 4.28.

Q: For TCTGCTAGGTCAACGATGGTCAGCTAATCTGCTA, which PBM binding z-score is on record?
A: The PBM binding z-score was 1.54.

Q: For TCGTATAGGTAAACAGGTGAAAGTCCGTAAGTTA, which PBM binding z-score is on record?
A: Its PBM binding z-score is 0.883.

Q: With TAGCCTACGTCATGGGCCAGTATACCACGCGAAC as the sequence, how does the PBM binding z-score read?
A: The PBM binding z-score was -0.472.

Q: For CAAACTAGGTCACCGGAAGGTCAAAGTGCGCATG, which PBM binding z-score is on record?
A: Its PBM binding z-score is 6.18.

Q: For CGAACCAGGGCATGAGTTGATAGCAAATGCCGAT, which PBM binding z-score is on record?
A: The PBM binding z-score was 0.253.
